According to the supplement of paper PMC6555819:

test system: VDR:RXRa (NR concentration 270 nM, RXRa partner concentration 90 nM); test: PBM binding z-score (relative to random genomic background probes); higher = stronger binding; sequences stand for … in GC…GCGATTGACAGCGTAGAATGAAGG
Method: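 Protein-binding microarray (Agilent 4x180K custom design, double-stranded 60-nt probes: 5' GC cap, 34-nt variable region, 24-nt constant primer region; full probe sequence given). Purified or IVT nuclear receptor:RXRα heterodimers (3:1 NR:RXRα, mostly 270:90 nM) or homodimers were incubated for 1 h in PBS with 2% milk and no ligand, then detected with Alexa488 antibodies. Fluorescence from o1-orientation probes (~5 replicates averaged) was converted to z-scores against 500 random hg19 background probes. Variable regions are seed direct-repeat (DR0–DR5) sites, all their single-nucleotide variants and half-site ablations.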

Sequence | PBM binding z-score
CCTTACGGGGCACTCCAGGTTATAGCATCGGAGT | 0.0326
CATACGGGGTCAGCTAGGCCAGAGTAGGGACGGC | 6
ATCGAGAGGTCGAGGTGAGTATAGAGAAAGGGAA | 2.41
AGAATGAGGTTATTAAGATCAGGGTATTGCGGTC | 2.43
CTCGAAAGGTCGGTTGAGGTGAGAATACGGATAA | 2.26
GCTCGGATGACAAGGTCAGAGCTTTGTCCGTAGA | 0.722
CCGAGTGGGGCAGAAAGGTTACCATACCATCCGG | 0.759
TCTTGTAGATCAAGGGTTAAGAAAGCCGAAGCCT | 0.604
CAAACTAGGTCACCGGAAGTTCAAAGTCCGCATG | 6.24
ATACCAAGGTGATCGTGAGGTCGGTGATACTAAC | 0.863
ACTAGCAGGCCAAGGGTCACTCTAGATTAGTCCG | 2.58
TCATATAGGTAGACAGGTGAAAGTCCGTAAGTTA | 0.905
AGCACGAGGGCAATGAGTTGATAGCACGGGTGGC | 5.06
ACTAGCAGGCCAAGGGTCACTTAAGATTAGTCCG | 2.88
AGAAAGAGGTTATACGTAGATCAGGGAAGAAAGT | 1.4
TCTAGTTGGTCACGGAGGTCACAGACGACGGGTA | 5.81
CCTACTGGGCCAAAGGTCATTGGTTCCAATGCTC | 4.8
CCTCGGAGGACAACAGGAGGTAAGAGCTGCCAGA | -0.357
CGAACTCGGTCATCCAGGACAGTGAATACATTGA | 2.61
CCTCGGAGCACAGAAGGTCAGAGCTGTCCGCTTT | 1.33

Sequence | PBM binding z-score
TCATAGAGGTAAACAGGTGAAAGTCCGTAAGTTA | 0.83
CCTAGATGGTCAAGGTCACACACGCTATAGGTAC | 4.15
CCTACTGGGCCGTCAGGTCATTGATATCAACGTT | 1.32
CCGTACGGGTCACGAGGTTATAGCACGACGAGCG | 5.23
CCGACCGGGGCAAAGGTTACCATACTCAGTACGA | 2.06
AGAATGAGGTTATACGTAGATCAGGGGAGAAAGT | 1.42
CGAACGAGGGCATTAGTTGATAGCAAATGCCGAT | 0.658
CGTCCAAGTTCAGCAGGTCAGTGAAAGCGACGTG | 2.86
TCGAGTAGGTTTGTCGGGGCATTCAGCCAACATA | 0.467
TCTGCTAGGTCAGTAGGTCAGCTAACGAGCTGCC | 0.994
CAAACTAGGTCACGAAAGTTCAAAGTCGAATGAC | 7.01
CCAGACAGGTGAAAAGGTAACTCAGCCTCGATTA | 0.369
TCTATTAGTTGAAGGGCAACGGACGAGTCCGTTT | 1.06
CTCGAAAGGTCGGTTGCGGTGAGTATACGGATAA | 1.11
TCTAGTAGATCAGCAGGTTAAGAAAGCTGGCCAA | 0.524
CGTCCAAGATCAATGCTAGGTCAGTGAAAGCATT | 0.425
TATAGCAGGCCAGAGGGTCACTCAAGAGGTACGG | 1.58
CGTCAAAGTTCAACTAAGGTAACGAAAAGCACGC | 4.64
ACTAGCAGGCCAAGGGTCAATCAAGATTAGTCCG | 2.66
GCCAGTTGGTCAGTAAAAGGTCACACACCGGTCG | 3.94
